Hit rate of the full screen: of about 1,100 compounds, about 340 (31%) were called active. Roughly 40% stayed inconclusive and do not appear here. The call rests on the fitted dose curve; in most records, active means well fitted inhibition curve with a large enough effect; inconclusive means small, poorly fitted or top-dose-only effect; inactive means flat fitted curve, though single readings scatter. A selection follows. A call without a number means that no potency is given here.

Drawing on PubChem BioAssay AID743286 (National Center for Advancing Translational Sciences (NCATS), 2014), this text covers Potency for 27 compounds.
Potency means the concentration at half of the fitted maximal effect.

Sequence of Phosphatidylinositol 5-phosphate 4-kinase type-2 alpha (Homo sapiens) (P48426 whole entry, looked up): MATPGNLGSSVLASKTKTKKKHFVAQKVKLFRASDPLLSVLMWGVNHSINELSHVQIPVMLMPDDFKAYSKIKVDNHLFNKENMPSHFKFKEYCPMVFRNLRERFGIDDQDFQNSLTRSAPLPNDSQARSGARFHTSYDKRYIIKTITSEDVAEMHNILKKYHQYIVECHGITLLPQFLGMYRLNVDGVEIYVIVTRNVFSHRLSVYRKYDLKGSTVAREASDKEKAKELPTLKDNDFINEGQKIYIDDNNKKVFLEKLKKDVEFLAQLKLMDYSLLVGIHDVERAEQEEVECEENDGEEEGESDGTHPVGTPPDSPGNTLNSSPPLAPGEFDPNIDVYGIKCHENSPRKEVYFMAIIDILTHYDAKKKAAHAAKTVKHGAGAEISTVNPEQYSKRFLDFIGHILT

The target in the experiment is Phosphatidylinositol 5-phosphate 4-kinase type-2 alpha (Homo sapiens) (UniProt P48426). The experiment can be described thus: qHTS for Inhibitors of PI5P4K: Confirmation in Primary Assay. Further: nearly all actives have a fitted effect of over 65% in size. The conditions noted are these: PI5P4Kalpha enzyme, ADP-Glo luminescence, 60 min; series mostly up to 76.9 µM. In a few lines:
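Hits from a qHTS screen were retested in the same PI5P4Kα ADP-Glo format: 5 microM ATP, HEPES pH 7.4 buffer with CHAPS and EGTA, 60 min room-temperature reaction, single end-point luminescence read.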
(In general: qHTS replaces the single test concentration by a dilution series.)
Consider `COC(=O)CSc1nc(C)cc(C)n1`, for which the Potency entry is “inactive”.
Regarding `CN(C(=O)c1ccc(Br)o1)C1CCS(=O)(=O)C1` (configuration not stated), the Potency entry was “inactive”.
As for `COc1cc(Br)cc(CNc2ccc(F)c([N+](=O)[O-])c2)c1O`, the entry is “inactive”.
In the case of `COC(=O)c1c[nH]c(=O)c2ccccc12` it was “inactive”; in that of `O=c1c2ccccc2cnn1-c1nc2ccccc2[nH]1`, 25.1 µM (active).
As for `O=C(NCCN1CCN(c2ccccc2)CC1)C1CCCN(S(=O)(=O)c2cnc[nH]2)C1` (configuration not stated), the entry is “inactive”.
As to `O=C(O)C1CSC(c2coc3ccccc3c2=O)N1` (configuration not stated), the Potency result was “inactive”.
As for `CC1(C)Cc2cccc(OCC(=O)NCCOc3ccccc3)c2O1`, the entry is “inactive”; as for `O=c1c2ccccc2[nH]c2ccc(O)cc12`, 20 µM (active).
On to `O=C(Nc1ccc(O)c2c(=O)cc(-c3ccccc3Cl)oc12)c1ccc(Cl)c(Cl)c1`, for which the Potency result is “inactive”.
Turning to `COc1ccccc1CNc1nc(NCc2cccc(OC)c2OC)c2sccc2n1`, the Potency result is “inactive”.
As to `S=C(NCc1ccccc1)N1CCc2ccccc2C1`, the Potency result is “inactive”.
In the case of `CS(=O)(=O)c1ccc(C(=O)Nc2nc(-c3ccco3)c(-c3ccco3)s2)cc1` it was “inactive”; in that of `CC(=O)c1ccc(NC(=O)c2noc3c2CCC3)cc1`, 35.5 µM (active); in that of `CCCCNC(=O)C1(C)CCC(=O)N1c1cc(C(C)(C)C)nn1C` (configuration not stated), “inactive”.
As for `CCOC(=O)[C@]12CCCC=C1N(Cc1ccccc1)C(=O)[C@H](CC(=O)NCCCOC)C2`, the entry is “inactive”; as for `NC(=O)c1c(NC(=O)c2cc3ccccc3o2)sc2c1CCC2`, 31.6 µM (active).
In the case of `CCCCc1c(Cc2ccccc2)ncn1CCc1ccccc1OC`, the Potency entry was “inactive”.
For the compound `c1cc2c(cc1C1=NNC(=NC3CC3)SC1)OCCO2`, the Potency was 28.2 µM (active).
As for `CCCn1c(N)c(N(CCOC)C(=O)c2cc(-c3ccco3)nc3ccccc23)c(=O)[nH]c1=O`, the entry is “inactive”; as for `COc1ccc(OC)c(NC(=O)COC(=O)c2cc3c(s2)CCC3)c1`, 12.6 µM (active).
As for `COc1cccc(CNS(=O)(=O)c2ccccc2Br)c1OC`, the entry is “inactive”; as for `COCCn1nnnc1C(c1cc2cc(OC)c(OC)cc2[nH]c1=O)N1CCN(c2ccc(O)cc2)CC1` (configuration not stated), “inactive”; as for `CCC(c1nnnn1Cc1ccco1)N(CCc1ccccc1)Cc1cc2ccc(OC)cc2[nH]c1=O` (configuration not stated), “inactive”.
As for `OCCCNc1nccc(-c2cc(Nc3cccc(Cl)c3)ncn2)n1`, the figure is 14.1 µM (active); as for `COc1ccc(NC(=O)CSc2sc3c(O)cc(=O)[nH]c3c2C#N)c(OC)c1`, 14.1 µM (active).
For the compound `CC(=O)c1ccc(NC(=O)CC2Nc3cccc4cccc(c34)NC2=O)cc1` (configuration not stated), the Potency was 3.98 µM (active).
